Screening data (PubChem)
Tg IFNy HTS: T. gondii growth inhibition under IFN-gamma. Toxoplasma gondii growth in IFN-gamma-treated host cells; hits give low values. activity change, negative = inhibition, % (test concentration not listed). actives 3.8% (n = 69,000); in the data active means activity change below about -70%, passing the limit was not always enough;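 further: host cells are HeLa cells infected with Toxoplasma gondii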
* hit, by the source's call; ! = not confirmed by another sample. Many of the other results were omitted from the sample, so hits are more common in it than they were.

SMILES	Tg IFNy HTS
CCCc1nc(NCc2cc(-c3ccc(F)cc3)on2)c2cnn(C)c2n1	-12
Cc1nnc(-c2ccccc2-c2ccc(-c3ccn[nH]3)cc2)o1	5
O=C(NCCNc1ccc(Cl)cc1[N+](=O)[O-])c1cccnc1	-5
COc1ccccc1Oc1ccccc1C(=O)O	0
O=C(Nc1cc(C(F)(F)F)cc(C(F)(F)F)c1)Nc1sccc1Cl	-95*
CN(C)C(=O)Nc1cccc(-c2ccc(N(C)C)cc2)c1	32
C[C@@H]1CN([C@H](C)CO)S(=O)(=O)c2ccc(C#CC3(O)CCCC3)cc2O[C@H]1CN(C)C(=O)Nc1cccc(F)c1	-90*
Cc1ccc(C(=O)N2CCC3(CC2)CC(CC(=O)NCC(C)C)c2ccccc2O3)o1 (stereo unspecified)	-39
CCCN1C(=O)CCc2cc(NC(=O)Cc3ccccc3OC)ccc21	72
CCCN1CCN(C(=O)c2n[nH]nc2-c2ccccc2)CC1	-15
O=C(c1ccccc1)n1ccc(-c2cccs2)n1	-23
Cc1oc(-c2ccc(C(=O)NCCc3ccco3)cc2)nc1CN1CCc2ccccc21	-64
O=C(/C=C\n1cnc(-c2cc(C(F)(F)F)cc(C(F)(F)F)c2)n1)NNc1cnccn1	-69
COC(=O)[C@@H]1C[C@@H](N(C)C)CN1C(=O)c1ccc2ncsc2c1	-6
CC(C)c1nc(CNC(=O)c2ccc(CC3CCCNC3)cc2)cs1 (stereo unspecified)	3
Cc1ccc(Cl)cc1NC(=O)Nc1ccc(-c2nc(-c3ccccc3)co2)cc1	-39
Cn1nc(CN2CCCCC2)c2c1CN(C(=O)c1cccc(C#N)c1)C2	3
O=c1cc(O)c2c(=O)n(-c3ccccc3)c(-c3ccccc3)cc2o1	-100*
C=CC(=O)Nc1cccc(OC)c1	17
Cc1ccc(Nc2nc(C(=O)Nc3ccc(C)c(F)c3)nc3ccccc23)cc1	38
Clc1ccc(-c2nc(N3CCOCC3)ncc2-c2ncc[nH]2)cc1	-60
O=C(CSc1nc2c(c(=O)n1-c1ccccc1)SCC2)Nc1ccc(-c2ccccc2)cn1	-73*
O=C(c1cc2cccnc2n(Cc2ccccc2F)c1=O)N1CCCC1	68
Cc1ccc(F)cc1NC(=O)c1nnn(Cc2nc(-c3cccc(Cl)c3)oc2C)c1C	39
O=C(c1cc2n(n1)CCNC2)N(Cc1ccccn1)Cc1ccco1	-6
SMILES	Tg IFNy HTS
Nc1nc(Cl)nc2c1ncn2[C@H]1C[C@H](O)[C@@H](CO)O1	-73*!
COCC(=O)N1CCC2(CC1)CN(S(C)(=O)=O)[C@@H](CO)c1[nH]c3cc(OC)ccc3c12	4
Cc1nc2c(c(=O)[nH]1)CCN(Cc1cccn1Cc1ccccc1F)C2	15
O=C(c1cc2cccnc2n(Cc2ccc(Cl)cc2)c1=O)N1CCN(c2ccccc2)CC1	-4
Cc1ccc(NC(=O)CC(=O)N2CCN(Cc3ccc4c(c3)OCO4)C(=O)C2)cc1	-52
CCN1c2cc(C)ccc2-n2cccc2C12CCN(S(=O)(=O)c1ccc(Cl)s1)CC2	-61
CN(c1cncc(C(=O)N2CCN(c3cccc(Cl)c3)CC2)c1)S(=O)(=O)c1ccccc1	-15
CCOC(=O)c1ccc2c(c1)N(Cc1nc(-c3cccc(C)c3)oc1C)C(=O)c1ccccc1S2	-43
Cn1cc(-c2[nH]c3cc(NC(=O)[C@H](N)C4CCCCC4)cc4c3c2C=NNC4=O)cn1	-78*
COC(=O)C[C@](O)(CCCC(C)(C)O)C(=O)O[C@@H]1C(OC)=C[C@]23CCCN2CCc2cc4c(cc2[C@H]13)OCO4	-82*
Cc1cc(Nc2cc(C(F)(F)F)nc3c(Cl)cccc23)on1	-80*
COc1cc2c(cc1OC)C(C)=NC1(CCCCC1)C2	24
O=C(Nc1ccc(OC(F)(F)F)cc1Br)c1cnccn1	-110*
COc1ccc(CCC(=O)N2CCC3(CC2)Nc2cc(OC)ccc2-n2cccc23)cc1	-82*
CC(NC(=O)Cc1nc2ccccc2[nH]1)c1ccc(O)c(F)c1 (stereo unspecified)	-4
O=C(NC1CCCOC1)c1cc(C2CCN(Cc3ccncc3)CC2)no1 (stereo unspecified)	-15
Cc1ccc2[nH]cc(CCNC(=O)c3cc(-c4ccccn4)nc4ccccc34)c2c1	61
CSc1ccc(CN(C(=O)c2cccc(-c3noc(C)n3)c2)C2CC2)cc1	-6
CN(C)CCN1C(=O)c2cccc3cc(NC(N)=O)cc(c23)C1=O	-32
CN(C)c1ncc(C(=O)N2CCc3nc(-c4ccc(F)cc4)sc3C2)cn1	2
CCOc1ccc(NC(=O)N2CCC3(CC2)NC(=O)c2cc(C)ccc2N3C)cc1	498
CCn1c(=O)c2sccc2n(CC(=O)N2CCCCC2C)c1=O (stereo unspecified)	-22
Cc1cc(C(=O)Oc2ccc(Cl)cc2)no1	0
OC(Cn1c(=NC2CCCCC2)sc2ccccc21)c1ccccc1 (stereo unspecified)	-72*
COc1ccc(NS(=O)(=O)c2cc3c4c(c2)CCN4C(=O)CC3)cc1	-15
O=S(=O)(Cc1ccc(Cl)cc1)NCc1cccs1	-48
COc1ccc(-n2c(CC#N)nnc2SCc2c(C)c(C)c(C)c(C)c2C)cc1	-89*
